Our source for the growth values is PubChem BioAssay (NCI).

This is part of a sample that, as a whole, favours compounds with a hit. Of some 83,000 tested, about 20% had one in any assay.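 Results are percent growth after 48 hours of single-concentration exposure. 100 means growth as in untreated cells, lower positive values show inhibition; negative values down to -100 show cell death.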 Values without a mark were called inactive. Active and inactive are the calls of the source. How the source made its calls: active means growth percent below 10; inactive means the rest.

Test systems include RPMI-8226 leukemia; OVCAR-8 ovarian; OVCAR-5 ovarian; OVCAR-4 ovarian; SK-OV-3 ovarian; IGROV1 ovarian; OVCAR-3 ovarian; HS 578T breast; NCI/ADR-RES ovarian; T-47D breast.
Holding throughout (assay): NCI-60 one-dose screen, 48 h (100 = growth as untreated, 0 = no growth, -100 = all killed)
Holding throughout (details): 10 µM unless noted

Regarding `COc1c(O)cc2oc3cc(O[C@@H]4OC(C)[C@@H](O)[C@H](O)C4O)c(CC=C(C)C)c(O)c3c(=O)c2c1CC=C(C)C` (stereo not given in full), the growth was 73.2% in the assay on RPMI-8226 leukemia; 99.3% in the assay with OVCAR-8 ovarian; 119% in the assay on OVCAR-5 ovarian; 102% in the assay on OVCAR-4 ovarian; 113% in the assay on SK-OV-3 ovarian; 83.9% in the assay with IGROV1 ovarian. Also, the growth in the assay on OVCAR-3 ovarian is 94.7%; with HS 578T breast, 98.4%; in the assay on NCI/ADR-RES ovarian, 102%; in the assay with T-47D breast, 86.6%.

Consider `Cc1nccc2c3ccc(OCc4cn(-c5ccc(Br)cc5)nn4)cc3n(CC(C)C)c12`, for which the growth with RPMI-8226 leukemia is -16.2% (active); with OVCAR-8 ovarian, 40.7%; with OVCAR-5 ovarian, 68.2%; with OVCAR-4 ovarian, 58.8%; with SK-OV-3 ovarian, 43.4%; in the assay with IGROV1 ovarian, 67.4%. The growth was 57.8% in the assay on OVCAR-3 ovarian, 59.4% with HS 578T breast, 32.1% in the assay on NCI/ADR-RES ovarian and 36.9% with T-47D breast.

In the case of `COC1=CC2C=C(C3N(c4ccccc4)NC(=O)[C@@H]4CCCN34)C(=O)NC2C=C1` (stereo not given in full), the growth in the assay with RPMI-8226 leukemia was 110%; in the assay on OVCAR-8 ovarian, 110%; in the assay with OVCAR-5 ovarian, 107%; in the assay with OVCAR-4 ovarian it was 96.8%; in the assay with SK-OV-3 ovarian, 104%; in the assay with IGROV1 ovarian, 105%. The growth with OVCAR-3 ovarian was 104%; in the assay on HS 578T breast it was 99%; in the assay on NCI/ADR-RES ovarian it was 101%; in the assay with T-47D breast, 99%.

With `CCCCCCCc1n(Cc2ccc3ccccc3c2)c2ccccc2[n+]1Cc1ccc2ccccc2c1`, the growth with RPMI-8226 leukemia is -53% (active); in the assay with OVCAR-8 ovarian, -69.8% (active); with OVCAR-5 ovarian it was -83.7% (active); in the assay with OVCAR-4 ovarian, -62.5% (active); in the assay with SK-OV-3 ovarian, -91.7% (active); in the assay with IGROV1 ovarian, -67.5% (active). Also, the growth with OVCAR-3 ovarian was -86.7% (active); in the assay on HS 578T breast, -42.7% (active); in the assay with NCI/ADR-RES ovarian it was -35% (active); in the assay with T-47D breast, -74.2% (active).

`CC1(c2ccccc2Cl)NC(=O)NC1=O` (stereo not given): the growth is 102% in the assay on RPMI-8226 leukemia; 102% in the assay on OVCAR-8 ovarian; 106% in the assay on OVCAR-5 ovarian; 109% in the assay with OVCAR-4 ovarian; 97.3% in the assay with SK-OV-3 ovarian; 106% in the assay with IGROV1 ovarian. Also, the growth with OVCAR-3 ovarian was 106%; in the assay on HS 578T breast, 99.7%; with NCI/ADR-RES ovarian, 96.9%; with T-47D breast, 79.3%.

On to `CN(C)CCCn1c2c(c3cc(-c4cccc(S(N)(=O)=O)c4)ccc3c1=O)C(=O)c1ccccc1-2`, for which the growth is 70.3% with RPMI-8226 leukemia; 56% in the assay on OVCAR-8 ovarian; 97.7% with OVCAR-5 ovarian; 82.3% in the assay on OVCAR-4 ovarian; 67.8% in the assay with SK-OV-3 ovarian; 66.7% in the assay with IGROV1 ovarian. In addition, the growth in the assay with OVCAR-3 ovarian was 87.8%; with HS 578T breast, 99.6%; in the assay on NCI/ADR-RES ovarian it was 70.6%; in the assay on T-47D breast it was 74.7%.

Consider `Cc1c(Cl)cccc1NC(=O)c1sc2nc3c(cc2c1N)CCCCCC3`, for which the growth with RPMI-8226 leukemia was 18.4%; in the assay on OVCAR-8 ovarian it was 17.5%; with OVCAR-5 ovarian, 46.7%; with OVCAR-4 ovarian, 46.8%; with SK-OV-3 ovarian, 34.8%; in the assay with IGROV1 ovarian it was 42.9%. Moreover, the growth was -18.1% (active) with OVCAR-3 ovarian, 24.6% in the assay with HS 578T breast, 17.1% in the assay with NCI/ADR-RES ovarian and 40.2% in the assay on T-47D breast.

`C=CCn1c(SCC(=O)Nc2ccc(C(=O)/C=C/c3cc(OC)c(OC)c(OC)c3)cc2)nnc1-c1ccc(Cl)cc1`: the growth with RPMI-8226 leukemia was -21.6% (active); in the assay on OVCAR-8 ovarian, 7.91% (active); with OVCAR-5 ovarian it was 88.9%; in the assay with OVCAR-4 ovarian, 37.3%; in the assay on SK-OV-3 ovarian, 51.4%; in the assay on IGROV1 ovarian, 14.3%. Further, the growth with OVCAR-3 ovarian was -41.9% (active); in the assay on HS 578T breast, 48.6%; in the assay on NCI/ADR-RES ovarian it was 41.3%; in the assay with T-47D breast, 18.1%.

For the compound `Cn1nc(C(F)(F)F)c(-c2cc(C(F)(F)F)cc(C(F)(F)F)c2)c1-c1ccc(OCc2ccc(Cl)cc2)cc1O`, the growth with RPMI-8226 leukemia was -14.5% (active); in the assay on OVCAR-8 ovarian it was 8.36% (active); in the assay with OVCAR-5 ovarian it was 29.1%; with OVCAR-4 ovarian it was 20.7%; with SK-OV-3 ovarian, -13.5% (active); in the assay on IGROV1 ovarian, 31.4%. In addition, the growth with OVCAR-3 ovarian is 7.02% (active); with HS 578T breast, 4.39% (active); with NCI/ADR-RES ovarian, 1.98% (active); in the assay on T-47D breast, -11.6% (active).

Turning to `COc1ccc(C(=O)c2cc(OC)c(OC)c(OC)c2)cc1OC(=O)CCl`, the growth is 29.7% with RPMI-8226 leukemia; 7.08% (active) in the assay on OVCAR-8 ovarian; 73.7% in the assay on OVCAR-5 ovarian; 54.5% with OVCAR-4 ovarian; 17.7% in the assay with SK-OV-3 ovarian; 25.7% in the assay with IGROV1 ovarian. Also, the growth is 0.464% (active) in the assay on OVCAR-3 ovarian, 48.9% in the assay with HS 578T breast, 10.2% in the assay with NCI/ADR-RES ovarian and 74.7% with T-47D breast.

For `O=C1NC(c2ccc(F)cc2)N=C2C(c3ccccc3)=NOC12` (stereo not given), the growth in the assay on RPMI-8226 leukemia is 107%; in the assay with OVCAR-8 ovarian it was 106%; with OVCAR-5 ovarian, 108%; with OVCAR-4 ovarian, 105%; in the assay on SK-OV-3 ovarian, 106%; in the assay on IGROV1 ovarian, 108%. Also, the growth was 109% with OVCAR-3 ovarian, 106% with HS 578T breast, 112% with NCI/ADR-RES ovarian and 104% in the assay on T-47D breast.

As to `Cc1nc(C)c(C)nc1C`, the growth in the assay with RPMI-8226 leukemia was 104%; in the assay with OVCAR-8 ovarian, 91.8%; with OVCAR-5 ovarian it was 115%; in the assay with OVCAR-4 ovarian, 114%; in the assay with SK-OV-3 ovarian, 96.5%; in the assay on IGROV1 ovarian it was 108%. Besides, the growth was 109% with OVCAR-3 ovarian, 85.6% in the assay on HS 578T breast, 109% in the assay with NCI/ADR-RES ovarian and 92.5% in the assay on T-47D breast.

Regarding `COc1cc(C(=O)Nc2cc(O)c(C/C=C(\C)CCC=C(C)C)c(O)c2)cc2c1O[C@]1(C)CC[C@@H](O)C(C)(C)[C@H]1C2`, the growth is -23.6% (active) with RPMI-8226 leukemia; 29.9% in the assay with OVCAR-8 ovarian; 48.5% in the assay on OVCAR-5 ovarian; 32.8% in the assay with OVCAR-4 ovarian; 17.9% with SK-OV-3 ovarian; 33.7% with IGROV1 ovarian. For the same compound, the growth in the assay with OVCAR-3 ovarian is 5.54% (active); in the assay on HS 578T breast, -1.79% (active); in the assay with NCI/ADR-RES ovarian it was 57.7%; with T-47D breast, 9.68% (active).
